Reference: PubChem BioAssay (NCI)
About 83,000 compounds went through this panel and 20% of them were active in at least one assay; those are over-represented in the sample as a whole.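 Negative percent growth values reflect cell death: -40 means 40% of the cells present at the start died, and -100 means all died.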 A number with no mark means an inactive call. Active and inactive are the calls of the source. How the source made its calls: active means growth percent below 10; inactive means the rest.

Legend:
Experiment in all cases: NCI-60 one-dose screen, 48 h (100 = growth as untreated, 0 = no growth, -100 = all killed)
Details in all cases: 10 µM unless noted
SK-MEL-2 melanoma = tested on: SK-MEL-2 melanoma
SN12C renal = tested on: SN12C renal
UO-31 renal = tested on: UO-31 renal
TK-10 renal = tested on: TK-10 renal
ACHN renal = tested on: ACHN renal
CAKI-1 renal = tested on: CAKI-1 renal
A498 renal = tested on: A498 renal
CCRF-CEM leukemia = tested on: CCRF-CEM leukemia
MOLT-4 leukemia = tested on: MOLT-4 leukemia
SR leukemia = tested on: SR leukemia
RPMI-8226 leukemia = tested on: RPMI-8226 leukemia
OVCAR-8 ovarian = tested on: OVCAR-8 ovarian
OVCAR-5 ovarian = tested on: OVCAR-5 ovarian
OVCAR-4 ovarian = tested on: OVCAR-4 ovarian
SK-OV-3 ovarian = tested on: SK-OV-3 ovarian
IGROV1 ovarian = tested on: IGROV1 ovarian
OVCAR-3 ovarian = tested on: OVCAR-3 ovarian
HS 578T breast = tested on: HS 578T breast
NCI/ADR-RES ovarian = tested on: NCI/ADR-RES ovarian

| Structure (SMILES) | growth (SK-MEL-2 melanoma) | growth (SN12C renal) [%] | growth (UO-31 renal) | growth (TK-10 renal) | growth (ACHN renal) | growth (CAKI-1 renal) | growth (A498 renal) | growth (CCRF-CEM leukemia) | growth (MOLT-4 leukemia) | growth (SR leukemia) | growth (RPMI-8226 leukemia) | growth (OVCAR-8 ovarian) | growth (OVCAR-5 ovarian) | growth (OVCAR-4 ovarian) | growth (SK-OV-3 ovarian) | growth (IGROV1 ovarian) | growth (OVCAR-3 ovarian) | growth (HS 578T breast) | growth (NCI/ADR-RES ovarian) [%] |
| --- | --- | --- | --- | --- | --- | --- | --- | --- | --- | --- | --- | --- | --- | --- | --- | --- | --- | --- | --- |
| O=C(NC(Cc1nnc2n(Cc3ccccc3)c(=O)c3c4c(sc3n12)CCCC4)c1ccccc1)c1ccccc1 (stereo not given) | 108% | 119 | 65% | 119% | 127% | 101% | 109% | 61.9% | 61.2% | 104% | 123% | 77.1% | 86.7% | 103% | 110% | 54.9% | 107% | 101% | 87.9 |
| CCn1cc(CNc2ccc(C(=O)Nc3cc4cc(OC)c(OC)cc4c(C)n3)cc2)cn1 | 38.7% | 79.3 | 19.8% | 52.7% | 60.8% | 69% | 73.8% | 17.5% | 35.2% | 12.2% | 34.7% | 28% | 93.1% | 46.5% | 56.8% | 73% | 54.8% | 70.3% | 35.5 |
| CCN(CC)CCN1C(=O)c2c(c(C)c3c(oc4ccc(OC)cc43)c2C)C1=O | 115% | 92.6 | 17.5% | 94.3% | 9.28% (active) | 95.8% | 90.8% | 90.2% | 96.2% | 110% | 92.5% | 79.9% | 88.9% | 103% | 111% | 87.2% | 115% | 101% | 82.6 |
| CS(=O)(=O)Nc1cc(-c2ccc3ncc(C#N)c(Nc4ccc(F)c(Cl)c4)c3c2)cnc1Cl | -59.9% (active) | 18.2 | -6.94% (active) | -21.6% (active) | 10.2% | 4.91% (active) | -83.6% (active) | 0.41% (active) | -22.5% (active) | -0.801% (active) | -38.5% (active) | 4.09% (active) | 6.33% (active) | -6.46% (active) | -25.7% (active) | -16.4% (active) | -19.3% (active) | -17.7% (active) | 21.9 |
| Cc1ccc2c(-n3nc(C#N)c(C#N)c3N)cc(=O)[nH]c2c1 | 101% | 76.4 | 45.2% | 108% | 83.1% | 82.6% | 105% | 88.6% | 99.3% | 90.5% | 101% | 85.9% | 99.2% | 89% | 74.5% | 64.1% | 91.2% | 107% | 110 |
